The entries come from a sample that favours hits as a whole.
Cruzain Triton – inhibitors of Trypanosoma cruzi cruzain with detergent | purified cruzain, Z-FR-AMC fluorescence, 0.01% Triton | P25779 | AID 1478 | Potency, µM, hits mostly inhibitors | hit rate 0.43% among 200,000; further: nearly all actives have a fitted effect of over 40% in size
Target sequence (P25779 123-467 limits assumed): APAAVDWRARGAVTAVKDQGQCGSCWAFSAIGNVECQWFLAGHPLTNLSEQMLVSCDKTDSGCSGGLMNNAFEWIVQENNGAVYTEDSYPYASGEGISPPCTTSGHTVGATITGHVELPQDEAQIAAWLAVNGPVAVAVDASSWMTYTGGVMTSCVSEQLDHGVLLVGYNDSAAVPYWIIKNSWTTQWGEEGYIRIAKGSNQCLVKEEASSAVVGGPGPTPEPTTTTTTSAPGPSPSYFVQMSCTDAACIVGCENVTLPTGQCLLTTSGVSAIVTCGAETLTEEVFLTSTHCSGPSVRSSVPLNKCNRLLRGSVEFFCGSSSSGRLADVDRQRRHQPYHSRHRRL
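Sodium acetate buffer (100 mM, pH 5.5) containing 5 mM DTT and 0.01% Triton X-100 hosted 1.5 nM cruzain and test compound for 15 min at room temperature. Cleavage of 2 uM Z-FR-AMC was then tracked by fluorescence.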
Cruzain inh noDet – blocks cruzain activity in detergent-free assay | Potency, µM, hits mostly inhibitors | purified cruzain, Z-FR-AMC fluorescence, no detergent | hit rate 2.3% among 200,000 | AID 1476; further: nearly all actives have a fitted effect of over 40% in size
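Purified cruzain at 1.5 nM, pre-incubated 15 min with compound at room temperature in 100 mM sodium acetate pH 5.5, 5 mM DTT, 0.00005% Triton X-100. Reaction started with 2 uM Z-FR-AMC; AMC fluorescence increase over 60 s gives rate.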
NS1 inh – blocks influenza NS1 protein function. Potency, µM (top dose mostly 46.1 µM). hit rate 0.4% among 270,000; calls by dose curve; further: actives are rising curves; nearly all actives have a fitted effect of over 50% in size
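In this qHTS, NS1 from influenza A is expressed in budding yeast, where it slows growth. Cells are switched from glucose to 2% galactose medium (pH 6.0, -URA), treated with compound, and growth recovery is read at OD600.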
A number is an active result; - = inactive; ? = inconclusive; . = not tested or not shown. Unless noted, the call rests on the fitted dose curve; in most records, active means well fitted curve in the direction sought with a large enough effect; inconclusive means small, poorly fitted or top-dose-only effect, or another doubt; inactive means no such curve, though single readings can be large; an effect the other way counts as inactive or inconclusive.

SMILES | Cruzain Triton | Cruzain inh noDet | NS1 inh
CCN(CC)c1sc(S(=O)(=O)c2ccccc2)nc1S(=O)(=O)c1ccc(C)cc1 | - | - | .
CN(Cc1ccccc1)C(=O)[C@H](Cc1ccc2ccccc2c1)NC(=O)[C@@H]1C[C@@H](O)CN1C(=O)c1cn(C)c2ccccc12 | - | ? | .
Cc1ccc(C)c(N2CCN(C(=O)c3cc4c(=O)n(Cc5ccco5)ccc4nc3C)CC2)c1 | - | ? | .
Cc1ccc(NC(=O)CCn2nc(-c3ccccc3)c3ccccc3c2=O)c(C)c1 | - | - | .
COc1ccc(-c2cc(C(=O)Nc3cccc(Cl)c3)no2)cc1 | . | . | -
Cc1cccc2sc(NNC(=O)c3ccc(S(=O)(=O)N4CCCC(C)C4)cc3)nc12 (stereo not given) | - | - | -
CCOC(=O)c1cnc(-n2nc(C)cc2C)nc1NNc1nc(C)cc(C)n1 | . | . | -
COCCn1c(=N)c(C(=O)NCCc2ccc(OC)cc2)cc2c(=O)n3cccc(C)c3nc21 | - | - | -
C/C(=N\N=C(/N)SC1CC(=O)N(c2ccc(Cl)cc2)C1=O)c1cccs1 (stereo not given) | - | - | -
COc1ccc(N2C(=O)C3CCCN3C2c2ccccc2OC)cc1 (stereo not given) | - | - | -
Cc1cc(C(=O)CN2C(=O)NC(C)(c3cccc(Br)c3)C2=O)c(C)n1Cc1ccco1 (stereo not given) | - | 32µM | ?
CN(C)c1ccc(/C=N/c2cc(-c3ccccc3)nn2-c2ccccc2)cc1 | - | 20µM | -
CCCCCCCCCCCCC/C=C/[C@@H](O)[C@H](CO)NC(=O)CCCCCCCCCCCCCCC | - | - | .
CCCSc1oc(-c2ccco2)nc1S(=O)(=O)c1ccc(Cl)cc1 | - | - | .
COC(=O)c1ccc(CSc2nc3c([nH]c4ccccc43)c(=O)n2-c2cccc(Cl)c2)o1 | - | - | .
CCn1cc(C(=O)NCc2ccccc2Cl)c(=O)c2cc(S(=O)(=O)N3CCc4ccccc4C3)ccc21 | - | 13µM | .
COc1ccc2nc(/C(C#N)=C\c3ccc(Oc4ccc([N+](=O)[O-])cn4)cc3)[nH]c2c1 | - | 25µM | ?
Cn1c(=O)c(-c2ccc(Cl)cc2)nc2cnc(N3CCOCC3)nc21 | - | - | .
COc1cccc(CN2c3ccccc3-c3nc(SCC(=O)Nc4ccccc4Cl)ncc3S2(=O)=O)c1 | - | 16µM | .
COc1ccc(Nc2ncc(C(=O)Nc3ccc(F)cc3F)c3ccccc23)cc1 | - | - | .
CCSc1nnc([C@H](Cc2ccccc2)NC(=O)OC(C)(C)C)o1 | - | - | -
COc1ccc(N2CSC3=C(C#N)C(c4cc(OC)ccc4OC)CC(=O)N3C2)c(OC)c1 (stereo not given) | - | - | -
CCCc1c(C)c2cccc(C)c2[nH]c1=O | - | - | -
COc1cc2c(cc1NC(=O)COC(=O)c1ccc(C(C)(C)C)cc1)oc1ccccc12 | - | 13µM | -
C#CCn1c(=NC(=O)c2ccc(S(=O)(=O)N3CCc4ccccc4C3)cc2)sc2cc(S(N)(=O)=O)ccc21 | - | 10µM | ?
SMILES | Cruzain Triton | Cruzain inh noDet | NS1 inh
CCOc1ccccc1Nc1ncnc2c1c(-c1ccccc1)cn2-c1ccc(OC)cc1 | - | 10µM | .
CC(C)=CCn1cnc2c1C(NOCc1ccccc1)=NCN2 | - | - | .
Cc1ccc2nc(/C(C#N)=C\c3cc(C)n(-c4cccc([N+](=O)[O-])c4)c3C)[nH]c2c1 | - | 25µM | -
CCCn1c(-c2ccc(F)cc2)nc2c(NCCN(C(C)C)C(C)C)nc(C)nc21 | - | - | .
Cc1cc(C(=O)CSc2nn(-c3ccccc3)c(=S)s2)c(C)n1Cc1ccco1 | - | 25µM | ?
COc1c(Cl)cc(Cl)cc1/C=C/C(=O)c1ccc(NC(=O)c2cccs2)cc1 | - | 31.6µM | -
CCOC(=O)c1sc(N/N=C/c2ccccc2)nc1C | - | ? | -
COc1ccccc1CNc1cc(-c2ccoc2)ncn1 | - | - | .
N#Cc1ccc(Cl)cc1NC(=O)COC(=O)[C@H](CCC(N)=O)NC(=O)c1ccc(F)cc1 | 20µM | 20µM | -
NC(N)=NC(N)=Nc1c(F)c(F)c(F)c(F)c1F | - | - | -
NC(Cc1ccccc1)=NCC(=O)O | - | - | -
CCOc1ccc(NC(=O)N2CC=C(c3c[nH]c4ccccc34)CC2)cc1 | - | - | .
[N-]=[N+]=[N-] | - | - | .
Cc1ccc(CNC(=O)/C=C/c2c(Cl)cccc2Cl)cc1 | - | 25µM | -
Cc1ccc(S(=O)(=O)N(C)c2ccc(OCC(=O)Nc3nc(-c4ccccc4)cs3)cc2)cc1 | - | 7.9µM | -
Nc1ccc(S(=O)(=O)O)cc1 | - | - | .
CCOc1cc(C#N)c(-n2nnc3c(sc4nc(C)cc(C)c43)c2=O)cc1OCC | - | - | .
O=[N+]([O-])c1cccc(S(=O)(=O)c2ccc(N3CCCCC3)c([N+](=O)[O-])c2)c1 | - | ? | -
CC(C)[C@@H](CC(=O)N[C@@H]1CCNC[C@H]1C(=O)N[C@H](CC(=O)N[C@@H](CCC(=O)O)CC(=O)O)Cc1c[nH]c2ccccc12)NC(=O)C[C@H](CO)NC(=O)[C@@H]1CNCC[C@H]1N | - | - | .
Cc1ccc(Cl)cc1N1CCN(C(=O)c2ccc(NC(=O)c3nsc4ccccc34)cc2)CC1 | - | 7.9µM | .
COc1cccc([C@@H]2Oc3ccc(OC)cc3C(=O)[C@H]2OC(=O)NS(=O)(=O)c2ccc(C)cc2)c1 | - | - | .
O=[N+]([O-])c1cc(S(=O)(=O)c2ccc(N3CCCCC3)c([N+](=O)[O-])c2)ccc1N1CCCCC1 | - | 7.9µM | -
CN(CC(=O)NC1CCCCCC1)S(=O)(=O)c1ccc(F)cc1 | . | . | -
COc1ccc(NC(=O)Cn2c(=O)n(CCc3ccccc3)c(=O)c3c4c(sc32)CCCC4)cc1 | - | - | .
Cc1ccc(NC(=O)Cn2c(=O)n(CCc3ccccc3)c(=O)c3c4c(sc32)CCCC4)c(C)c1 | - | - | .
SMILES | Cruzain Triton | Cruzain inh noDet | NS1 inh
Cc1cccc(N=Nc2ccc(O)c3ncccc23)c1 | - | 20µM | -
CC(C)(C)OC(=O)N[C@@H](Cc1ccccc1)c1nnc(S(=O)(=O)Cc2ccccc2)o1 | 15.8µM | 31.6µM | -
Cc1cc2ccccn2c1C(C[N+](=O)[O-])c1ccc(N(C)C)cc1 (stereo not given) | - | 25.1µM | ?
CC1CN(c2oc(Cc3cccc4ccccc34)nc2C#N)CC(C)O1 (stereo not given) | - | ? | -
Cc1cc(C(=O)NCC(=O)OCC(=O)N(C)C2CCCCC2)ccc1[N+](=O)[O-] | ? | ? | -
Cc1cccc(NC(=O)CSc2nnc(-c3ccco3)c(-c3ccco3)n2)c1 | . | . | -
CC/C=C\C/C=C\C/C=C\C/C=C\C/C=C\C/C=C\CCC(=O)O[C@H](COCCCCCCCCCCCCCCCC)COP(=O)([O-])OCC[N+](C)(C)C | - | ? | .
COc1cccc(NC(=O)/C(C#N)=C\c2cn(Cc3ccc(Cl)cc3)c3ccccc23)c1 | - | 10µM | .
CCNc1nc(N2CCCC2)nc(N2CCCC2)n1 | . | . | -
N#CC(C#N)=NNc1ccc2cn[nH]c2c1 | - | ? | -
Cc1ccc2c(c1)sc1nc(=O)n(-c3ccc(Cl)cc3)c(=O)n12 | - | - | -
COc1ccccc1/C=C/C=N/n1c(-c2ccc(C)cc2)n[nH]c1=S | - | 10µM | ?
O=C1C2=C(Nc3ccccc3SC2c2ccc(C(F)(F)F)cc2)c2ccccc21 (stereo not given) | - | 20µM | .
Cc1ccc(NC(=S)/C(=C(\[O-])c2ccc(C)c([N+](=O)[O-])c2)[n+]2ccccc2)cc1C | - | 25µM | -

High-throughput results: PubChem BioAssay, National Center for Advancing Translational Sciences (NCATS)
